The results in this text go back to ChEMBL document CHEMBL4513216, “Probing the Open Global Health Chemical Diversity Library for Multistage-Active Starting Points for Next-Generation Antimalarials” (ACS Infect Dis, 2020).

Screen size: about 69,000 compounds; about 8,600 (12%) showed an effect of 50% or more. The entries come from a sample that favours strong results as a whole.

For the assay, the system named is Plasmodium berghei. Put plainly: Screen against P. berghei liver stage (PbLuc), transformed with Luciferase, at 10uM. The class given is functional, HepG2. The conditions noted are these: tested at 10 uM.
Take `CNC(=O)CCS(=O)(=O)Cc1cc(Cl)c2c(c1)OCCCO2`: the INHIBITION amounted to -11.4%.

With `CNC(=O)[C@@]12CCO[C@@H]1CCN(S(=O)(=O)c1cc(C)cc(C)c1)C2`, the INHIBITION worked out at 54.4%.

As to `O=c1c(NCCc2ccc(O)cc2)c(NCc2ccncc2)c1=O`, the INHIBITION is 32.1%.

On to `O=C(NCc1nn(-c2ccccc2)c2c1CCC2)C1CC1`, for which the INHIBITION came to 59.55%.

With `CCn1cc(NC(=O)C2CCN(Cc3ccccc3)CC2)cn1`, the INHIBITION worked out at 21.6%.

As for `O=C(O)c1cnc(-c2cccc3c2CCNC3)c(Cl)c1`, the INHIBITION is given as 2.15%.

With `CC(C)COC[C@@H]1CC[C@H]2[C@H](CCN2C(=O)c2ccncc2F)O1`, the INHIBITION is 13.5%.

For `COCCn1c2c(ccc1=O)CC(NCc1cnn(C)c1)CC2` (centres undefined), the INHIBITION turned out to be 55.7%.

Take `Cc1cc(C)n(CC2CN(CCOc3ccc(C#N)cc3)CCO2)n1` (centres undefined): the INHIBITION stood at 51.1%.

As for `CCc1[nH]ncc1C(=O)N1CCCC(n2ccnc2C)C1` (centres undefined), the INHIBITION is 7.12%.

With `N#Cc1cccc(N2CCCC(CO)(CCOc3ccccc3)C2)n1` (centres undefined), the INHIBITION is recorded as 25.7%.

With `CN(Cc1nnc2ccccn12)C(=O)CC1CCCCC1`, the INHIBITION was 10.7%.

As to `CN1[C@@H](C(=O)NCC2CC2)C[C@@H]2CN(Cc3ccoc3)C[C@@H]21`, the INHIBITION was found to be 1.34%.

As to `Cc1noc(C)c1CN1CC[C@H]2OCC[C@@]2(C(=O)N2CCOCC2)C1`, the INHIBITION is reported as 47.4%.

Regarding `Cc1cccc(NC2CCN(C(=O)Nc3cc(C)on3)CC2)n1`, the INHIBITION is given as 37.2%.

As to `CNC(=O)N(Cc1c(F)cccc1F)C1CCCC1`, the INHIBITION amounted to 16.1%.

Take `CC(=O)NCc1cncc(C2CCCN2C2CCOCC2)n1` (centres undefined): the INHIBITION is on record as -4.15%.

`CC(C)(C)C(=O)NS(=O)(=O)c1ccc(C#N)cc1C(F)(F)F`: the INHIBITION is on record as 39.2%.

With `O=C(N1CCCC1)N1CCCC(c2nccn2Cc2ccncc2)C1` (centres undefined), the INHIBITION was determined as -14.6%.

As for `Cc1nc(C)c(C(=O)Nc2cnn(CC(=O)NC3CCCC3)c2)s1`, the INHIBITION was 54.5%.

As to `N#Cc1cc(F)c(NCCc2ccc(F)cc2)c(F)c1`, the INHIBITION is 23.9%.

Take `Cc1ccnn1CC(=O)N(C)Cc1ccc(-n2cccn2)cc1`: the INHIBITION is 21.8%.

`c1cnc(C2CCCN(Cc3ccsc3)C2)cn1` (centres undefined): the INHIBITION was determined as 25.4%.

As to `CC(=O)Nc1ccc(CNC(C)c2c(C)nn(C)c2C)cc1` (centres undefined), the INHIBITION is reported as -42.1%.

As to `Cc1nc(CN2CCC3(CC2)NC(=O)CC3c2ccncc2)cs1` (centres undefined), the INHIBITION was determined as 45.7%.

Consider `CCN1CC2(CC1=O)CN(C(=O)C(C)C)CCN(S(C)(=O)=O)C2` (centres undefined), for which the INHIBITION was 46.7%.

As for `O=S(=O)(c1cc(F)ccc1N1CC(n2cccn2)C1)C(F)(F)F`, the INHIBITION was 26.8%.

Consider `Cc1nn(-c2ccccc2)c2nc(C(C)(C)CN3CCN(C)CC3)[nH]c12`, for which the INHIBITION was 8.08%.

For `CCN1CC2(CCC1=O)CCN(Cc1cccc(OC(F)F)c1)CC2`, the INHIBITION is -9.39%.

Regarding `Cc1nn(C)cc1C(=O)NCc1cc(N(C)C)nc2ccccc12`, the INHIBITION was -17.8%.

In the case of `Cc1ccc2c(c1)OC(C)CN2C(=O)CCc1cccnc1` (centres undefined), the INHIBITION is reported as 43.4%.

As to `Cc1noc([C@H]2COC[C@H]3CN(C(=O)Cc4ccccc4F)C[C@H]32)n1`, the INHIBITION worked out at 12.7%.

Regarding `Cc1cccc(CN2CCc3nnc(CN4CCCC4=O)n3CC2)n1`, the INHIBITION is 35.7%.

Turning to `O=C(O)CCNC(=O)Cc1csc(-c2cccc(Cl)c2)n1`, the INHIBITION was found to be 25.1%.

For `Cc1cc(=O)n(CC(=O)NCCC(C)C)c(-c2cccc(Cl)c2)n1`, the INHIBITION was 48.5%.

In the case of `Cc1noc(C2(C)CCCN(C(=O)c3cnn(C)c3)C2)n1` (centres undefined), the INHIBITION is 24.4%.

For the molecule `CCc1cnc(N2CC[C@@H]3CN(C(=O)c4ccco4)CCO[C@@H]3C2)nc1`, the INHIBITION was 92.5%.

On to `CC(=O)NCc1cc2n(n1)CCN(Cc1ccccc1OC(F)(F)F)C2`, for which the INHIBITION was determined as 53.8%.

On to `CC1CCN(S(=O)(=O)N2Cc3ccccc3C[C@H]2C(N)=O)CC1`, for which the INHIBITION was found to be 43.2%.

Regarding `O=C1CO[C@H]2CN(C3CCOCC3)C[C@H]2N1Cc1ccc(F)cc1`, the INHIBITION is on record as 4.82%.

Consider `N#Cc1ncn(CCS(=O)(=O)c2ccc(Cl)cc2)n1`, for which the INHIBITION was 54.3%.

Take `Cc1noc(C)c1S(=O)(=O)N1CCc2nc(C3CCNCC3)ncc2C1`: the INHIBITION worked out at 34%.

As for `Fc1ccc(CNCc2nnc3n2CC(C(F)(F)F)CC3)c(F)c1` (centres undefined), the INHIBITION came out at 63%.

`CCN(CC)c1ccc(C(=O)N2CCC(c3nc(C)no3)CC2)cn1`: the INHIBITION stood at 30.25%.

Regarding `O=C(c1ccc(-c2ccc(O)nc2)s1)N1CCCCCC1`, the INHIBITION was -13.87%.

As for `Cc1cc(C(=O)NC2CCC3(CCC(=O)N3C)CC2)no1` (centres undefined), the INHIBITION is recorded as 28.4%.

Regarding `CNC(=O)CN1CCO[C@H]2CN(CC3CCOC3)C[C@H]21` (some centres undefined), the INHIBITION was 8.85%.

As to `Cn1ccc(N2CCCC(NC(=O)c3ccc(Cl)o3)C2=O)n1` (centres undefined), the INHIBITION is reported as -34.8%.

Regarding `O=C(COc1coc(CN2CCCCC2)cc1=O)NCc1ccccc1`, the INHIBITION worked out at 9.48%.

For `O=C(Cc1ccccn1)N1CCC(O)(Cn2ccc3ccncc32)CC1`, the INHIBITION is -21.4%.

Take `COCc1nc2cc(NCc3ccc(CO)o3)ccc2o1`: the INHIBITION is listed as 90.2%.

Turning to `O=S(=O)(NC[C@]12COC[C@H]1CN(c1ncc(F)cn1)C2)C1CC1`, the INHIBITION is recorded as -15.6%.

Regarding `CCC(C)(C)NC(=O)c1ncn2c1CN(C)S(=O)(=O)c1ccccc1-2`, the INHIBITION is recorded as 47.4%.

`CC(C)C1COC2(CCN(Cc3ccco3)CC2)C1` (centres undefined): the INHIBITION is recorded as -2.35%.

For `Cc1ccc(NC2CCN(C(=O)c3c(C)nn(C)c3Cl)CC2)nn1`, the INHIBITION is on record as 1.45%.

In the case of `CC(C)c1cc(CN2CCC(CC(=O)O)CC2)no1`, the INHIBITION was 53%.

As to `Cc1ccc(CN2Cc3nnn(C)c3C(COCc3ccccc3)C2)o1` (centres undefined), the INHIBITION was 28.4%.

Take `N#Cc1c(N)nc2c(c1-c1c[nH]nc1C1CCCCC1)COCC2`: the INHIBITION worked out at 11.5%.

On to `Cc1nnc(SCCNc2cc(C3CC3)ncn2)s1`, for which the INHIBITION worked out at 4.52%.
